Test results reported in PubChem BioAssay (Tox21).
Where “and” joins values, the source holds several entries; their conditions need not be identical. Equal values may be shown once. Inconclusive results are not listed. A call without a number means that no potency is given here. Some structures have more than one record in an assay (separate samples or runs), and their calls can disagree. Calls of active or inactive are those of the source. Calls follow the shape of the dose curve; as a rule, active = well fitted cell-killing curve with a large enough effect in the repeat runs; inconclusive = weak or mixed curves, or effect the other way; inactive = no such curve, though single readings can be large or run the other way. Positions of bridges follow the written chain, without caps; N, C: chain ends. Non-standard residues stand in square brackets, D forms with d. Residues, ends and D or L forms follow the SMILES beside them. *: point of attachment. Dab(CH2SO3H) = N[C@@H](CCNCS(=O)(=O)O)C(=O)O; X3 = CC[C@@H](C)CCCCC(=O)*; Dab = NCC[C@H](N)C(=O)O

Test: qHTS assay to identify small molecule antagonists of the thyroid receptor (TR) signaling pathway - cell viability counter screen (AID 743064); also: nearly all actives have a fitted effect of over 50% in size
Conditions: GH3.TRE-Luc viability, CellTiter-Fluor, 24 h; series mostly up to 70.3 µM
Excerpt: National Center for Advancing Translational Sciences [NCATS]
NIH Chemical Genomics Center [NCGC]
U.S. Environmental Protection Agency [EPA]
National Institutes of Environmental Health Sciences [NIEHS]
National Toxicology Program [NTP]
U.S. Food and Drug Administration [FDA]
Thyroid receptor (TR), a nuclear hormone receptor, plays an important role in development, proliferation, differentiation, metabolism, brain function, and cardiovascular system. […] To profile the Tox21 10K compound library in TR signaling, a cell-based GH3-TRE-Luc assay (GH3.TRE-Luc cell line, developed by the laboratory of Dr. Albertinka J. Murk, Wageningen University) was used to measure the inhibition of TR. GH3 (rat pituitary tumor) cells stably expressing a TR activity sensor consisting of two TR response elements and a luciferase reporter gene. The cytotoxicity of the Tox21 compound library against the GH3.TRE-Luc cell line was tested in parallel by measuring the cell viability using CellTiter-Fluor assay (Promega, Madison, WI) in the same wells.
Tox21 Assay Protocol Summary:
GH3.TRE-Luc cells were dispensed at 1500 cells/4 uL/well into 1536-well white solid bottom plates using a Multidrop Combi dispenser (Thermo Fisher Scientific Inc., Waltham, MA). After the assay plates were incubated at 37 C for 4 hours, 23 nL of library compound or DMSO controls was transferred to the assay plates by a pintool station (Kalypsys, San Diego, CA), followed by addition of 1 ul of T3 (1 nM, final concentration in the wells) to stimulate TR transactivation. The assay plates were incubated at 37 C for 23.5 h, and then 1 uL of CellTiter-Fluor reagent (Promega, Madision, WI) of measuring cytotoxicity was added to each well using a Bioraptr Flying Reagent Dispenser (FRD) workstation (Beckman Coulter, Indianapolis, IN, USA). The plates were incubated at 37C and 5% CO2 for additional 30 min, and fluorescence intensity was measured by a ViewLux plate reader (PerkinElmer, Shelton, CT).
Potency is read from the fitted curve at half-maximal effect.

SMILES | Potency
Cc1c(O)c(=O)ccn1C | inactive
O=C1OC(=O)c2cc(-c3ccc4c(c3)C(=O)OC4=O)ccc21 | inactive
CCCCCCCCCCCCCCCCCCNC(=O)OC1CCN(C(=O)OC[C@H](COC(=O)N(Cc2cccc[n+]2CC)C(=O)c2ccccc2OC)OC)CC1 | 15 µM (active)
COc1c(Br)cc(Br)c(C)c1Br | inactive
CC(C)(S)C(=O)N[C@@H](CS)C(=O)O | inactive
CCC(NC(C)C)C(O)c1ccc(O)c(O)c1 (stereo not given) | inactive
COc1cc(/C=C/C(=O)CC(=O)/C=C/c2ccc(O)c(OC)c2)ccc1O | 23.7 µM (active) and inactive and 13.8 µM (active)
CCN1\C(=C/C=C/C=C/c2sc3ccccc3[n+]2CC)Sc2ccccc21 | 5.96 µM (active) and 7.5 µM (active)
CC(=O)Nc1ccc(OC(C)=O)cc1 | inactive
C=C1[C@@H]2CC[C@@H](C2)C1(C)C | inactive
CCOC(=O)[C@H](CCc1ccccc1)N[C@@H](C)C(=O)N1[C@H](C(=O)O)C[C@H]2CCCC[C@@H]21 | inactive
C[N+](C)(C)CCOP(=O)(O)OP(=O)([O-])OC[C@H]1O[C@@H](n2ccc(N)nc2=O)[C@H](O)[C@@H]1O | inactive
CC(=NCc1ccccc1)c1ccccc1O | inactive
NC[C@H]1O[C@H](O[C@H]2[C@H](O)[C@@H](O[C@H]3O[C@H](CO)[C@@H](O)[C@H](N)[C@H]3O)[C@H](N)C[C@@H]2N)[C@H](N)C[C@@H]1O | inactive
CC[C@H]1OC(=O)C[C@@H](O)[C@H](C)[C@@H](O[C@@H]2O[C@H](C)[C@@H](O)[C@H](N(C)C)[C@H]2O)[C@@H](CCN2C[C@H](C)C[C@H](C)C2)C[C@@H](C)C(=O)/C=C/C(C)=C/[C@@H]1CO[C@@H]1O[C@H](C)[C@@H](O)[C@@H](OC)[C@H]1OC | inactive
O=C1c2c(O)cccc2[C@H]([C@@H]2O[C@H](CO)[C@@H](O)[C@H](O)[C@H]2O)c2cc(CO)cc(O)c21 | inactive
C[S+](CC[C@H](N)C(=O)O)C[C@H]1O[C@@H](n2cnc3c(N)ncnc32)[C@H](O)[C@@H]1O (stereo not given in full) | inactive
NC(=O)C1c2ccccc2CCc2ccccc21 | inactive
CC(=O)OCC(=O)[C@@]1(O)CC[C@H]2[C@@H]3CCC4=CC(=O)CC[C@]4(C)C3=CC[C@@]21C | inactive
Nc1ccc(N)c([N+](=O)[O-])c1 | 32.5 µM (active)

SMILES | Potency
O=C1CCC(c2ccc(-n3ccnc3)cc2)=NN1 | inactive
CC(C)Cc1ccc([C@H](C)C(=O)O)cc1 | inactive
CC(C)c1ncc([N+](=O)[O-])n1C | inactive
C/C=C/C1=C(C(=O)O)N2C(=O)[C@@H](NC(=O)[C@H](N)c3ccc(O)cc3)[C@H]2SC1 | inactive
NCC[C@H](O)C(=O)N[C@@H]1C[C@H](N)[C@@H](O[C@H]2O[C@H](CN)CC[C@H]2N)[C@H](O)[C@H]1O[C@H]1O[C@H](CO)[C@@H](O)[C@H](N)[C@H]1O | inactive
CNCCC=C1c2ccccc2CCc2ccccc21 | 11.9 µM (active)
CCN(CC)CCOC[C@H]1O[C@@H](O)[C@H](OCCN(CC)CC)[C@@H](O)[C@@H]1O | inactive
CC[C@@H](C)CCCCC(=O)N[C@@H](CCNCS(=O)(=O)O)C(=O)N[C@H](C(=O)N[C@@H](CCNCS(=O)(=O)O)C(=O)N[C@H]1CCNC(=O)[C@H]([C@@H](C)O)NC(=O)[C@H](CCNCS(=O)(=O)O)NC(=O)[C@H](CCNCS(=O)(=O)O)NC(=O)[C@H](CC(C)C)NC(=O)[C@@H](CC(C)C)NC(=O)[C@H](CCNCS(=O)(=O)O)NC1=O)[C@@H](C)O (X3-[Dab(CH2SO3H)]T[Dab(CH2SO3H)][Dab][Dab(CH2SO3H)][dL]L[Dab(CH2SO3H)][Dab(CH2SO3H)]T; lactam 4-C) | inactive
CN=C(N)NCCC[C@H](N)C(=O)O | inactive
C[C@@H]1O[C@@H](OC[C@H]2O[C@@H](Oc3c(-c4ccc(OCCO)c(OCCO)c4)oc4cc(OCCO)cc(O)c4c3=O)[C@H](O)[C@@H](O)[C@@H]2O)[C@H](O)[C@H](O)[C@H]1O | inactive
CC(C)COC(=O)OCN1C(=O)CN(CCN2CC(=O)N(COC(=O)OCC(C)C)C(=O)C2)CC1=O | inactive
CC(C)[N+]1(C)[C@@H]2CC[C@H]1CC(OC(=O)C(CO)c1ccccc1)C2 (stereo not given in full) | inactive
COC(=O)C[C@](O)(CCCC(C)(C)O)C(=O)O[C@@H]1C(OC)=CC23CCCN2CCc2cc4c(cc2[C@H]13)OCO4 (stereo not given in full) | 0.0596 µM (active)
COc1cc(NS(C)(=O)=O)ccc1Nc1c2ccccc2nc2ccccc12 | 0.188 µM (active)
CC12CCC(C[N+](C)(CCC[N+](C)(C)C)C1)C2(C)C (stereo not given) | inactive
CC(C)[C@H](NC(=O)[C@H](CC(=O)O)NC(=O)[C@H](CCCCN)NC(=O)[C@@H](N)CCCN=C(N)N)C(=O)N[C@@H](Cc1ccc(O)cc1)C(=O)O (H-RKDVY-OH) | inactive
NC(N)=NCc1cccc(I)c1 | inactive
COC(=O)C(CN)c1c[nH]c2ccc(OC)cc12 (stereo not given) | inactive
Cc1cc(F)ccc1-c1cc(N2CC[C@@H](O)[C@H]2CO)ncc1N(C)C(=O)C(C)(C)c1cc(C(F)(F)F)cc(C(F)(F)F)c1 | 10.7 µM (active)
CN1CCN(c2ccccc2/C=C2\SCCN(c3ccc(Cl)c(Cl)c3)C2=O)CC1 | 8.63 µM (active)
